Laboratory results published in the supplement of paper PMC8047044.

System: Neuro-2a
Assay: neurite formation score, plate-normalized to DMSO control mean 5.04 (score (0-8 scale)); higher = more or longer neurites
Conditions: 0.1 µM
Description: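 Neuro-2a mouse neuroblastoma cells in PLL-coated 96-well plates were pre-treated for 1 h in DMEM(+) with each kinase inhibitor at 0.1 µM, then switched to serum-free DMEM(-) with inhibitor to induce neurite outgrowth and fixed about 2-3 h later. Three blinded observers scored neurite formation from 0 (no neurites) to 8 (long neurites on almost all cells).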

SMILES	neurite formation score
Nc1nccc(Oc2ccc(NC(=O)c3c[nH]cc(-c4ccc(F)cc4)c3=O)cc2F)c1Cl	4.92
CNC(=O)c1ccccc1Nc1cc(Nc2ccc(N3CCOCC3)cc2OC)ncc1C(F)(F)F	5.58
O=C1NC(=NCc2cccs2)S/C1=C\c1ccc2ncccc2c1	4.25
CNC(=O)c1cc(Oc2ccc(NC(=O)Nc3ccc(Cl)c(C(F)(F)F)c3)c(F)c2)ccn1 [Regorafenib monohydrate]	5.25
COc1ccc(CNC(=O)Nc2ncc([N+](=O)[O-])s2)cc1	4.71
COc1cc2nccc(Oc3ccc(NC(=O)Nc4ccc(F)cc4F)c(F)c3)c2cc1OC	4.38
Cc1nc(NC(=O)N2CCC[C@H]2C(N)=O)sc1-c1ccnc(C(C)(C)C(F)(F)F)c1	5.21
CCCS(=O)(=O)Nc1ccc(F)c(C(=O)c2c[nH]c3ncc(-c4ccc(Cl)cc4)cc23)c1F [Vemurafenib (PLX4032, RG7204)]	4.04
COc1cc2ncnc(Nc3ccc(O)cc3)c2cc1OC	4.25
C[S+]([O-])c1ccc(-c2nc(-c3ccc(F)cc3)c(-c3ccncc3)[nH]2)cc1 (stereo not given)	4.88
C=CCc1ccc(O)c(-c2ccc(O)c(CC=C)c2)c1 [Honokiol]	2.76
N#CC(=C(/N)Sc1ccccc1N)/C(C#N)=C(\N)Sc1ccccc1N	5.71
COc1cc2/c(=N/c3ccc(Br)cc3F)nc[nH]c2cc1OCC1CCN(C)CC1 [Vandetanib (ZD6474)]	5.09
C=CC(=O)Nc1cccc(Oc2nc(Nc3ccc(N4CCN(C)CC4)cc3OC)ncc2Cl)c1	4.04
Cc1cc([C@@H](C)Nc2ccccc2C(=O)O)c2nc(N3CCOCC3)cc(=O)n2c1	4.54
O=C(NC[C@H](O)CO)c1ccncc1Nc1ccc(I)cc1F	5.54
C[C@H]1Oc2cc(cnc2N)-c2c(nn(C)c2C#N)CN(C)C(=O)c2ccc(F)cc21	5.08
Cc1ccc(C(=O)Nc2cccc(C(F)(F)F)c2)cc1Nc1nc(-c2cccnc2)nc2c1cnn2C	4.25
CNC(=O)c1cc(COc2nnc(Nc3ccc(Cl)cc3)c3ccoc23)ccn1 [Telatinib (BAY 57-9352)]	4.92
C=CC(=O)Nc1cccc(Nc2nc(Nc3ccc(N4CCN(C(C)=O)CC4)cc3OC)ncc2C(F)(F)F)c1	3.71

SMILES	neurite formation score
CCN1C(=CC(C)=O)Sc2ccc(OC)cc21	4.92
CCS(=O)(=O)c1cccc(-c2cc(C(=O)NC3CCN(C)CC3)c(C)c3[nH]c4ncc(C)cc4c23)c1	4.58
Cc1cc(O)c2c(c1)C(=O)c1cccc(O)c1C2=O [Chrysophanol]	4.76
O=c1ncn2nc(Sc3ccc(F)cc3F)ccc2c1-c1c(Cl)cccc1Cl	4.92
CN(c1ccccc1CNc1nc(Nc2ccc3c(c2)CC(=O)N3)ncc1C(F)(F)F)S(C)(=O)=O	3.58
CN1CCN(c2ccc3nc(-c4c(N)c5c(F)cccc5[nH]c4=O)[nH]c3c2)CC1 [Dovitinib Dilactic acid]	4.92
O=[N+]([O-])c1ccc(-c2nc(-c3ccc(F)cc3)c(-c3ccncc3)[nH]2)cc1	4.25
COc1cc(Nc2ncc(F)c(Nc3ccc4c(n3)NC(=O)C(C)(C)O4)n2)cc(OC)c1OC [R406 (free base)]	5.21
CCN(CC)CCCC(C)Nc1ccnc2cc(Cl)ccc12 (stereo not given) [Chloroquine diphosphate]	4.58
c1cncc(CN2CCC(n3ncc4c(N5CCOCC5)nc(-c5ccc6[nH]ccc6c5)nc43)CC2)c1	0.751
COc1cc2ncnc(Sc3nnc(C)s3)c2cc1OC	4.25
CCCCCCCCCCCCCCCCOP(=O)([O-])OCC[N+](C)(C)C [Miltefosine]	2.58
CN([C@@H](Cc1ccc(OS(=O)(=O)c2cccc3cnccc23)cc1)C(=O)N1CCN(c2ccccc2)CC1)S(=O)(=O)c1cccc2cnccc12	4.54
Cc1ccc(C(=O)Nc2ccc(CN3CCN(C)CC3)c(C(F)(F)F)c2)cc1C#Cc1cnc2cccnn12	3.88
NC1(Cc2ccc(Cl)cc2)CCN(c2ncnc3[nH]ccc23)CC1	4.92
C[C@H](NC(=O)/C(C#N)=C/c1cccc(Br)n1)c1ccccc1	4.58
C[C@]1(O)C[C@@H](c2nc(-c3ccc4ccc(-c5ccccc5)nc4c3)c3c(N)nccn32)C1 [Linsitinib]	4.54
O=C(NCCCNc1nc(Nc2cccc(CN3CCOCC3)c2)ncc1C1CC1)C1CCC1	5.25
COc1cc2ncnc(Oc3cccc(NC(=O)Nc4cc(C(C)(C)C(F)(F)F)on4)c3)c2cc1OC	4.71
CNC(=O)c1ccc(C)c(-n2c(C)cc(OCc3ccc(F)cc3F)c(Br)c2=O)c1	2.21
